Compounds with a hit are over-represented: about 18% of the library has one in this group of screens.
CtBP-E1A blk – CtBP/E1A binding inhibition. 340,000 compounds, 0.49% hits. activity change, % (test concentration not listed). AID 651724. AlphaScreen GST-E1A/His-CtBP binding, 1536-well; active compounds read low; in the data active = activity change below about -65%; inconclusive = mostly about -30% to -63%
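GST-E1A and His-tagged CtBP (125 nM each as 5X stock) were preincubated with pin-transferred compound for 2 h at 37 °C in the dark, then glutathione donor and nickel acceptor beads were added for 1 h before AlphaScreen reading.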
IL-1B inflam inh – blocks inflammasome-driven IL-1 beta release | 360,000 compounds, 4.7% hits | AID 743279 | THP-1 LPS/ATP IL-1B secretion, AlphaLISA, 16 h; active compounds read low | activity change, % at 57.5 µM; in the data active = activity change below about -50%; inconclusive = mostly about -30% to -49%
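Secreted IL-1B measured by AlphaLISA bead assay after 16 h compound exposure of THP-1 cells; compounds (final up to 57.5 uM) added 1 h before LPS (250 ng/mL) and ATP (1.25 mM) stimulation; lower signal means less secretion.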
Six1-Eya2 inh – blocks human Six1 binding to Eya2 | Q15475+O00167 | 360,000 compounds, 0.56% hits | AID 651725 | AlphaScreen GST-Six1/His-Eya2 binding, biochemical; active compounds read low | activity change, % (concentration not given with the values); in the data active = activity change below about -65%; inconclusive = mostly about -30% to -63%
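Compounds are tested against tagged Six1 and Eya2 proteins bridged by glutathione donor and nickel acceptor beads; after a one-hour incubation at 37 °C without light, AlphaScreen emission is recorded.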
DT40 TDP1 no CPT – qHTS for Inhibitors of human tyrosyl-DNA phosphodiesterase 1 (TDP1): qHTS in cells in absence of CPT. DT40 Tdp1-/- hTDP1 cells, no CPT, ATP luminescence, 48 h. 420,000 compounds, 15% hits. Potency, µM (series often up to 46.2 µM), for the others: at the highest dose activity change, negative = growth inhibition, hits mostly inhibitors; note: potency is the fitted concentration of half-maximal effect; nearly all actives have a fitted effect of over 55% in size
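DT40 Tdp1-/-;hTDP1 cells, no CPT (DMSO vehicle only), 400 cells/well; compounds pin-transferred; ≥48 hr, 37 °C; CellTiter-Glo 30 min RT dark, luminescence read.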
TDP1 inh – blocks human tyrosyl-DNA phosphodiesterase 1. recombinant TDP1, AlphaScreen DNA substrate cleavage. Potency, µM (doses to about 130 µM), for inactives: at the highest dose activity change, negative = inhibition, usual class: inhibitors. 350,000 compounds, 0.28% hits. AID 485290; note: potency is the fitted concentration of half-maximal effect; nearly all actives have a fitted effect of over 40% in size
Target sequence (Q9NUW8 whole entry, looked up): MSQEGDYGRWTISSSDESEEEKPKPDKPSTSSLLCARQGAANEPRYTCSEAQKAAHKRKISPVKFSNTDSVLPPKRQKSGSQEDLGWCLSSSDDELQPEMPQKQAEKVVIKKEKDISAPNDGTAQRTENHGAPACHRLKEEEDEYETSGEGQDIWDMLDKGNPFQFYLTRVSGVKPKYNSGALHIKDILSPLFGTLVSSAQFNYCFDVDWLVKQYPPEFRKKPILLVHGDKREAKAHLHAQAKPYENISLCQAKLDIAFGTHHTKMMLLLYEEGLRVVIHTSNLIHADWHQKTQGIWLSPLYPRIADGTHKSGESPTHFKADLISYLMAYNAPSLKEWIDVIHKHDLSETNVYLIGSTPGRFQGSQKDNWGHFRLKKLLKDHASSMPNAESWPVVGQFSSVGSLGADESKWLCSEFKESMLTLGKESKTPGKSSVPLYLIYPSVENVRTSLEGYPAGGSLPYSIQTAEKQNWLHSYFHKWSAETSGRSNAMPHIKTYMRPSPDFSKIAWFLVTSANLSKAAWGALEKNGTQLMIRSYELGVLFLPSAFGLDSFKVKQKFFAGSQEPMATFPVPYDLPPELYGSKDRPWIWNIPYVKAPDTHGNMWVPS
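AlphaScreen read-out: signal falls as enzyme removes the 3' tyrosine-FITC from a 5'-biotinylated DNA oligo (15 nM, 5 min, RT). Enzyme was E. coli-made recombinant Tdp1 at 1 nM, exposed to compound for 15 min beforehand; beads 10 ug/ml, 10 min.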
DT40 TDP1 CPT – growth inhibition of DT40 Tdp1-/-;hTDP1 cells with camptothecin (screen for TDP1 inhibitors); chicken DT40 Tdp1-/-;hTDP1 cells + 20 nM CPT, ATP luminescence, 48 h; Potency, µM (top dose mostly 46.2 µM), inactives show at the highest dose activity change, negative = growth inhibition, usual class: inhibitors; 420,000 compounds, 12% hits; note: potency is the fitted concentration of half-maximal effect; nearly all actives have a fitted effect of over 55% in size
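Cell growth measured by CellTiter-Glo luminescence after a minimum 48 h, 37 C compound exposure with 20 nM CPT in Tdp1-knockout DT40 cells stably expressing hTDP1, seeded 400/well; qHTS titration format.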
An asterisk follows results filed as active; ? = inconclusive; / = no result given; [ ] = another dose, or the depositor's remark. Unless noted, calls come from the whole dose curve; as a rule, active = well fitted curve in the direction sought with a large enough effect; inconclusive = small, poorly fitted or top-dose-only effect, or another doubt; inactive = no such curve, though single readings can be large; an effect the other way counts as inactive or inconclusive. % is set by controls: 0 for no effect and ±100 for the full control effect.

SMILES	CtBP-E1A blk	IL-1B inflam inh	Six1-Eya2 inh	DT40 TDP1 no CPT	TDP1 inh	DT40 TDP1 CPT
O=[N+]([O-])c1ccc(CSc2ccc(S(=O)(=O)N3CCCC3)cn2)cc1	-6	0	-14	23µM*	/	?
COc1ccc(C(=O)Nc2nnc(S(=O)(=O)Cc3ccccc3)s2)cc1	-9	12	2	-2%	2%	21%
CC1CN(C(=O)COC(=O)c2ccc3ncsc3c2)CC(C)O1 (centres undefined)	-7	-9	8	5%	0%	-1%
COc1cccc(N2CCN(C(=O)c3cccc(NC(=O)c4nsc5ccccc45)c3)CC2)c1	/	/	/	21µM*	5%	?
CCOc1ccc(Oc2nc(NCC(C)C)nc(NC(C)(C)C)n2)nn1	/	/	/	?	5%	?
CCCN1CCN(C(=O)CN2C(=O)CC(C)(C)S(=O)(=O)c3ccccc32)CC1	6	-4	3	5%	0%	1%
O=C(Nc1ccc(Br)cc1)Nc1ccccc1Cl	/	?	9	10µM*	-6%	15µM*
COc1ccccc1Nc1nc(C)c(C(=O)Nc2ccccc2)s1	2	-53*	-2	?	-5%	15µM*
Cc1[nH]c2ccccc2c1C(=O)COC(=O)c1ccccc1SCC(=O)N1CCCC1	/	/	/	11µM*	/	?
CCN(c1ccccc1C)S(=O)(=O)c1nnc(NC(=O)c2ccccc2C)s1	/	/	/	18µM*	6%	?
Cc1ccc(C(=O)Nc2cccc(-c3nc(CNC(=O)C4(C)CC4)c(C)o3)c2)s1	/	/	/	-6%	/	-9%
O=C(/C=C/c1cccc([N+](=O)[O-])c1)NCCSCc1cccc(Cl)c1	-15	?	-11	?	8%	?
Cc1ccccc1Nc1c(-c2ccc(N3CCOCC3)cc2)nc2ncccn12	13	-29	6	?	0%	?
COc1ccc(Cn2ccc3nc(C)c(C(=O)N4CCN(c5ccc(F)cc5)CC4)cc3c2=O)cc1	/	/	/	15µM*	7%	23µM*
Cc1ccc(F)cc1NCC(=O)Nc1ccc(Br)cc1	1	0	-6	?	-3%	-25%
CCn1c(SCC(=O)N2CCCC2)nnc1-c1ccc(S(=O)(=O)N2CCCCCC2)cc1	-2	-5	3	?	5%	?
COc1ccc(-n2c(=O)c3ccccc3n(Cc3ccccc3C)c2=O)c(OC)c1	/	/	/	?	6%	21µM*
Cc1ccc(NC(=O)CSc2nc(-c3ccc(F)cc3)nc3c2Cc2c(CO)cnc(C)c2O3)cc1C	/	/	/	-27%	0%	-1%
COc1ccc(NC(=O)c2c(C)oc3ccc(O)c(CN4CCCC4)c23)cc1Cl	/	/	/	?	1%	?
COc1cc(/C=C2\COC/C(=C\c3cc(OC)c(OC)c(OC)c3)C2=O)cc(OC)c1OC	-12	-99*	0	0.58µM*	8%	1.2µM*
Cc1cc(C)nc(N/N=C/c2cccc([N+](=O)[O-])c2)n1	4	7	8	-24%	/	-21%
CCCC(=O)NC(c1ccc(N(C)C)cc1)c1ccc2cccnc2c1O (centres undefined)	-92*	172	-69*	0.92µM*	/	0.65µM*
c1ccc(Cn2nnnc2CN2CCN(c3ncccn3)CC2)cc1	1	-10	2	-21%	5%	2%
CC(C)(C)N(Cc1ccccc1)C(=O)COC(=O)c1ccc(N2CCCC2=O)cc1	-2	-8	4	16µM*	1%	?
O=[N+]([O-])c1ccc(N2CCN(c3ccccc3Cl)CC2)cn1	0	-1	-5	21µM*	7%	18µM*
SMILES	CtBP-E1A blk	IL-1B inflam inh	Six1-Eya2 inh	DT40 TDP1 no CPT	TDP1 inh	DT40 TDP1 CPT
CC(C)OC(=O)c1c(NC(=O)C2CC=CCC2C(=O)O)sc2c1CCCCC2 (centres undefined)	6	?	-13	-23%	/	-15%
COc1ccc(C(=O)NCC(C)NC(=O)c2ccc(OC)c(OC)c2)cc1OC (centres undefined)	3	-5	4	4%	/	1%
CC(=O)Nc1ccc(-c2ccnc3c2CC(C(=O)Nc2cccc(N(C)C)c2)O3)cc1 (centres undefined)	-18	-19	-11	2.6µM*	/	18µM*
O=C(c1ccc2c(c1)N(Cc1ccccc1)C(=O)c1ccccc1S2)N1CCCC1	-3	-16	-5	9.2µM*	-8%	16µM*
CC(C)(Oc1ccc(Cl)cc1)C(=O)NC1CCN(Cc2ccccc2)CC1	-3	?	-13	18µM*	-2%	?
COCCCNC(=O)c1oc2ccc(S(=O)(=O)N3CCOCC3)cc2c1C	-7	6	0	-23%	0%	1%
Cc1ccc(NC(=O)/C=C/c2ccc(S(=O)(=O)N3CCOCC3)cc2)cc1S(=O)(=O)N(C)C	14	-5	-5	15µM*	/	?
COC(=O)c1ccc2c(c1)C(C)(C)C(/C=C/c1ccc(OC)c(OC)c1OC)=[N+]2C	-3	-116*	-1	0.65µM*	6%	0.82µM*
Cc1ccc(C2CC(=O)Nc3c2c(C)nn3-c2nc(C)cc(C)n2)c(C)c1 (centres undefined)	/	/	/	-25%	3%	-14%
CCC(C)n1c(SCC(=O)NCCc2ccc(S(N)(=O)=O)cc2)nc2ccsc2c1=O (centres undefined)	15	15	-3	?	-5%	?
O=C(COc1ccccc1Cl)NNC(=O)Cn1[nH]c(=O)c2ccccc2c1=O	-4	6	-2	?	-1%[56.1 µM]	9.2µM*
Cc1nc(-c2ccc(F)cc2)c(CC(=O)N(C)CC(=O)Nc2ccccc2Cl)s1	-2	0	6	?	2%	?
Cc1nnc(SCC(=O)Nc2nsc(-c3ccc(C(C)(C)C)cc3)n2)s1	-17	1	-1	-19%	7%	-11%
CCc1nc2c(cnn2-c2ccc(Cl)cc2)c(=O)n1-c1ccc(OC)cc1	0	?	-5	?	6%	?
CC(=O)Nc1ccc(S(=O)(=O)N2CCN(C)CC2)cc1	1	0	11	14%	-7%	?
CCCSc1ncc(Cl)c(C(=O)N2CCN(c3cccc(Cl)c3)CC2)n1	/	/	/	?	1%	1.8µM*
